Assay: qHTS profiling of the MIPE4 collection as inhibitors of Plasmodium falciparum (HB3) proliferation (AID 743347);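 also: plate controls were DMSO vehicle wells for no effect and artemisinin wells for full effect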
Settings: P. falciparum HB3 in erythrocytes, SYBR Green DNA, 72 h; at 28.5 µM (top of the series)
Outline: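 Erythrocytes infected with P. falciparum (0.3% parasitemia, 2.5% hematocrit) incubated with compounds 72 h at 37 C, 5% CO2. Lysis with saponin/Triton buffer containing SYBR Green I, overnight at room temperature in the dark; DNA fluorescence (485/535 nm) normalised to 0.29 uM artemisinin and DMSO.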

SMILES | growth, % of control [%]
CC(=O)OCC1=C(C(=O)O)N2C(=O)[C@@H](N)[C@@H]2SC1 | 97.3
CN[C@@H]1Cc2cccc3[nH]c(=O)n(c23)C1 | 85.5
COc1ccc2c(c1)[C@]13CCCCC1C(C2)N(C)CC3 (stereo not given in full) | 323
C[C@H]([C@H](O)CCC(C)(C)O)[C@H]1CC[C@@]2(O)C3=CC(=O)[C@@H]4C[C@@H](O)[C@@H](O)C[C@]4(C)[C@@H]3CC[C@]12C | 59
COC(=O)[C@@H](N)CCCN=C(N)N[N+](=O)[O-] | 92.1
C[C@@H]1CC[C@@]2(OC1)O[C@H]1C[C@H]3[C@@H]4CC=C5C[C@@H](O[C@@H]6O[C@H](CO)[C@@H](O[C@@H]7O[C@@H](C)[C@H](O)[C@@H](O)[C@@H]7O)[C@H](O)[C@@H]6O[C@@H]6O[C@@H](C)[C@H](O)[C@@H](O)[C@@H]6O)CC[C@]5(C)[C@@H]4CC[C@]3(C)[C@@H]1[C@H]2C | 28.8
C[C@]12Cc3cn[nH]c3C[C@@H]1CC[C@@H]1[C@H]2CC[C@@]2(C)[C@H]1CC[C@]2(C)O | 47.2
C[C@@H]1CC[C@H]2[C@@H](C)C(=O)O[C@@H]3O[C@@]4(C)CC[C@H]1[C@]32OO4 | 7.52
COC[C@H]1OC(=O)c2coc3c2[C@@]1(C)C1=C(C3=O)[C@@H]2CC[C@H](O)[C@@]2(C)C[C@@H]1OC(C)=O | 48.8
C[C@]12CC[C@@H]3[C@@H](CCC4=CC(=O)CC[C@@H]43)[C@@H]1CC[C@@H]2OC(=O)CCc1ccccc1 | 90.8
COc1cc([C@@H]2c3cc4c(cc3[C@@H](O)C3COC(=O)C32)OCO4)cc(OC)c1O (stereo not given in full) | 66.2
O=c1cccc2n1CC1CNC[C@H]2C1 | 52.1
C[C@@H]1O[C@@H](O[C@@H]2C=C3CC[C@@H]4[C@@H](CC[C@]5(C)[C@H](c6ccc(=O)oc6)CC[C@@]45O)[C@@]3(C)CC2)[C@H](O)[C@H](O)[C@H]1O | 94.5
CC(C)(O)C=CC(=O)[C@](C)(O)[C@H]1[C@H](O)C[C@]2(C)[C@@H]3CC=C4[C@@H](C=C(O)C(=O)C4(C)C)[C@]3(C)C(=O)C[C@@]12C | 7.62
Cc1ccccc1-n1c(Cn2ncc3c(N)ncnc32)nc2cccc(C)c2c1=O | 53.3
Cc1[nH]nc2ccc(-c3cncc(OC[C@@H](N)Cc4c[nH]c5ccccc45)c3)cc12 | 8.77
Clc1ccccc1C(c1ccccc1)(c1ccccc1)n1cccn1 | 6.73
C#C[C@]1(O)C=C[C@@H]2[C@@H]3CCC4=CC(=O)CC[C@@H]4[C@H]3CC[C@@]21CC | 41.2
CN(C)[C@@H]1C(=O)C(C(N)=O)=C(O)[C@@]2(O)C(=O)C3=C(O)c4c(O)cccc4[C@@](C)(O)[C@H]3[C@H](O)[C@@H]12 | 19.3
C[C@]12CC[C@H]3[C@@H](CCC4=CC(=O)CC[C@@]43C)[C@H]1CC[C@H]2OC(=O)CCC1CCCC1 | 6.49

SMILES | growth, % of control [%]
CC(=Cc1csc(C)n1)[C@@H]1C[C@H]2O[C@]2(C)CCC[C@H](C)[C@@H](O)[C@@H](C)C(=O)C(C)(C)[C@@H](O)CC(=O)O1 | 16.9
COCC1(CO)C(=O)C2CCN1CC2 (stereo not given) | 87.2
O=C(N[C@H]1CN2CCC1CC2)c1ccc(Cl)cc1 | 71.8
C[C@@H]1[C@H](O)[C@@H](C)C=CC=CCCC=CC=CC=CC=C[C@H](O[C@H]2O[C@@H](C)[C@H](O)[C@@H](N)[C@@H]2O)CC2O[C@](O)(C[C@@H](O)[C@H](O)CC[C@@H](O)C[C@@H](O)C[C@@H](O)CC(=O)O[C@H]1C)C[C@H](O)[C@H]2C(=O)O | 83.8
CCOP(=O)(OCC)C(C)NC(=O)N(CCCl)N=O (stereo not given) | 116
CCC(=O)OC1CCC2C3CCC4=CC(=O)CC[C@@]4(C)C3CC[C@]12C (stereo not given in full) | 94.7
CC[C@@]1(O)C(=O)OCc2c1cc1n(c2=O)Cc2cc3ccccc3nc2-1 | 5.89
CC1=C(O)C(=O)C=C2C1=CC=C1[C@@]2(C)CC[C@@]2(C)[C@@H]3C[C@](C)(C(=O)O)CC[C@]3(C)CC[C@]12C | 8.31
CC(C)(C)[C@]1(O)C[C@@H]2OC(=O)C[C@@]23C(=O)O[C@@H]2OC(=O)[C@H](O)C213 (stereo not given in full) | 75.6
O=C(Nc1ccncc1)C(=O)c1cn(Cc2ccc(Cl)cc2)c2ccccc12 | 78.4
O=[N+]([O-])c1ncc[nH]1 | 81.7
COc1cc2cc(c1Cl)N(C)C(=O)C[C@H](OC(=O)C(C)C)[C@]1(C)O[C@H]1[C@H](C)[C@@H]1C[C@@](O)(NC(=O)O1)[C@H](OC)C=CC=C(C)C2 | 9.61
CC(=Cc1csc(C)n1)[C@@H]1C[C@H]2O[C@@H]2CCC[C@H](C)[C@@H](O)[C@@H](C)C(=O)C(C)(C)[C@@H](O)CC(=O)O1 | 12.9
CC(=O)O[C@@]12CO[C@H]1C[C@H](O)[C@@]1(C)C(=O)[C@H](O)C3=C(C)[C@@H](O)C[C@@](O)([C@@H](OC(=O)c4ccccc4)[C@@H]21)C3(C)C | 34.8
CC(C)[C@]12O[C@@H]1[C@@H]1O[C@]13[C@]1(O[C@H]1C[C@@H]1C4=C(CC[C@@]13C)C(=O)OC4)[C@H]2O | 44.2
C[C@H]1CCCC=CC2C[C@H](O)C[C@@H]2[C@H](O)C=CC(=O)O1 (stereo not given in full) | 2.99
COC1=C[C@@H]2[C@@H]3Cc4ccc(OC)c(O)c4[C@]2(CCN3C)CC1=O | 106
COc1cccc2c1[C@]13CCN(CC4CC4)[C@H](C2)[C@]1(OC)CCC(=O)C3 | 69.1
C[C@]12CC[C@H](O)CC1=CC[C@H]1[C@H]3CCC(=O)[C@@]3(C)CC[C@@H]12 | 98.3
O=c1[nH]c2ccc(Cl)cc2c(N[C@@H]2CN3CCC2CC3)c1-c1nc2ccccc2[nH]1 | 2.7
